# Assay outcomes deposited in PubChem by several laboratories.
# AddAB inh: less growth of phage-infected E. coli with AddAB; E. coli expressing H. pylori AddAB, absorbance growth; inhibition, % at 11.9 µM; hit rate 0.29% among 330,000; in the data active = inhibition above about 12%;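 note: 0% = vehicle wells of infected cells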
# E coli growth-1: E. coli growth inhibition; hit rate 0.21% among 330,000; AID 1053175; OD600 absorbance (no concentration beside the values); Escherichia coli growth, OD600, 23 h; stronger effect = lower value;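 active = OD600 absorbance below the run mean of sample wells minus 3.6 SD, in any replicate, cut at about 0.56 in these data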
# E coli growth-2: counter-screen for AddAB inhibitors: E. coli growth inhibition; hit rate 0.27% among 330,000; E. coli V3065 growth, OD600 absorbance, 18 h; inhibition, % at 11.9 µM;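 active = inhibition above the campaign's mean inhibition across all tested compounds plus 3 SD, cut at about 9.9% in these data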;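 note: uninfected addAB+ strain grown without phage in ampicillin broth; 0% = DMSO wells and 100% = ciprofloxacin 0.95 µg/ml wells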
# Tat export inh: E. coli Tat transport inhibition. E. coli MC4100 TorA-mCherry Tat export, fluorescence. inhibition, % at 10 µM. hit rate 0.036% among 340,000. AID 488895;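 active = mean replicate inhibition at least 50% and at least half of replicates individually reaching 50%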;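 note: exported cargo escapes ClpAP degradation while cytoplasmic cargo is degraded and loses fluorescence; 0% = median of neutral control wells and 100% = median of NaSCN control wells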
# phage Ecoli inh: E. coli growth loss with phage present; inhibition, % at 11.9 µM; growth absorbance; hit rate 0.26% among 360,000; in the data active = inhibition above about 11%
# AddAB confirm: confirmation screen: growth loss of phage-infected E. coli expressing H. pylori AddAB; shares compounds with AddAB inh; E. coli V3065 expressing H. pylori AddAB, T4 phage, OD; T4 phage with gene 2 nonsense mutations; inhibition, % at 11.9 µM; hit rate 64% among 880; AID 488942;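 active = mean inhibition above a set limit taken from the earlier primary screen, cut at about 13% in these data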;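 note: higher means less bacterial growth since AddAB block lets phage replicate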
# RecBCD counter: reduces growth of phage-infected RecBCD+ E. coli, AddAB inhibitor counter-screen | inhibition, % at 11.9 µM | hit rate 73% among 880 | E. coli V66 + mutant T4 phage, OD growth | AID 488955 | shares compounds with AddAB inh;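 active = mean inhibition above the mean of solvent-only control wells plus 3 SD, cut at about 4% in these data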;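 note: optical density read after an 18 h incubation at 37 °C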
# Bact viability: counter-screen for AddAB inhibitors: inhibitors of bacterial viability; inhibition, % at 11.9 µM; shares compounds with AddAB inh; hit rate 35% among 880; absorbance (AddAB counterscreen); in the data active = inhibition above about 25%
# RecBCD conf: growth loss of phage-infected V66 E. coli, RecBCD confirmation screen. hit rate 45% among 890. inhibition, % at 11.9 µM. shares compounds with phage Ecoli inh. AID 651982. E. coli V66 + T4 2- phage, growth OD;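 active = mean inhibition over triplicates exceeding the hit threshold derived in the original primary screen, cut at about 11% in these data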
# Ecoli viability: bacterial viability inhibition counter-screen for RecBCD; shares compounds with phage Ecoli inh; E. coli viability, absorbance (OD) growth; inhibition, % at 11.9 µM; hit rate 29% among 890; AID 651983; in the data active = inhibition above about 20%;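 note: E. coli strain V66 grown with compound alone and no phage infection; 0% = bacteria with DMSO vehicle only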
# AddAB phage OD: growth loss of phage-infected AddAB E. coli, RecBCD counter-screen; AID 651984; shares compounds with phage Ecoli inh; hit rate 45% among 890; inhibition, % at 11.9 µM; E. coli expressing H. pylori AddAB + T4 phage, OD growth; gene 2 mutant T4, recBCD-deleted host;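 active = mean inhibition above the solvent-only control wells' mean plus 3 SD, cut at about 22% in these data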;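 note: higher means less bacterial growth from phage killing when AddAB is blocked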
# Starred values were filed as active, the others as inactive; . = not tested or not shown. In the library only some 0.5% were active in any assay of this set; here they are far more common.
SMILES,AddAB inh,E coli growth-1,E coli growth-2,Tat export inh,phage Ecoli inh,AddAB confirm,RecBCD counter,Bact viability,RecBCD conf,Ecoli viability,AddAB phage OD
Nc1c(Cl)ncnc1N/N=C/c1ccccn1,2,.,-2,.,30*,.,.,.,38*,49*,37*
C=CCOC(=O)C1=CC(c2ccc3c(c2)OCO3)CC(OCc2ccc(CO)cc2)O1 (stereo not drawn),.,0.66,.,.,.,.,.,.,.,.,.
Cc1onc(-c2c(Cl)cccc2Cl)c1C(=O)N/N=C(\N)COc1ccc(Cl)cc1,14*,.,16*,6,18*,17*,19*,18,8,10,32*
Fc1ccc(NC(=S)NCc2ccccc2Cl)cc1,14*,0.66,13*,-10,12*,36*,25*,35*,17*,24*,38*
CCC(C)C(NC(=O)OC(C)(C)C)c1nnc(SCc2c(C)[nH]c(=O)[nH]c2=O)o1 (stereo not drawn),.,0.7,.,.,.,.,.,.,.,.,.
CCCCC(=O)NC(c1ccc(Cl)cc1Cl)c1ccc2cccnc2c1O (stereo not drawn),.,.,.,4,19*,.,.,.,13*,14,31*
COc1cc(OC)c(OC)cc1/C=N/NC(=O)c1cc(-c2cccn2C)n[nH]1,0,.,-2,5,3,.,.,.,.,.,.
CN1CCN(c2c(F)cc3c(=O)c(C(=O)O)cn4c3c2SCC4)CC1,98*,0.047*,98*,43,98*,102*,101*,103*,102*,104*,103*
CCC(C)Sc1ccc(C2N[C@@](C)(C(=O)OC)C3C(=O)N(CC)C(=O)C23)cc1OC (stereo partly drawn),.,0.67,.,.,.,.,.,.,.,.,.
CCn1cc(C(=O)O)c(=O)c2cc(F)c(N3CCN(C(=S)NC(=O)c4cc(OC)cc(OC)c4)CC3)cc21,98*,0.083*,98*,22,97*,101*,100*,101*,104*,105*,106*
CCC(=O)NC(c1cccs1)c1ccc2cccnc2c1O (stereo not drawn),21*,0.64,20*,-1,19*,10,17*,6,7,12,19
C/C=N/NC(=O)c1cc(Br)ccc1O,1,.,0,-3,2,.,.,.,.,.,.
CC(C)NC(=O)N(C)CC1Oc2ccc(NS(=O)(=O)c3ccc(Cl)cc3)cc2CC(=O)N(C(C)CO)CC1C (stereo not drawn),.,0.68,.,.,.,.,.,.,.,.,.
CCN(CC)c1ccc(/C=N/NC(=O)c2cccc(S(=O)(=O)Nc3ccccc3OC)c2)c(O)c1,32*,.,33*,-4,28*,21*,26*,19,19*,24*,28*
O=C(CN1C(=O)S/C(=C\c2ccccc2)C1=O)NNC(=O)c1ccccc1O,19*,0.7,17*,-8,14*,16*,14*,12,6,7,7
Cc1c(-n2cc(C(=O)O)c(=O)c3cc(F)c(N4CCCC4)c(F)c32)c(=O)n(-c2ccccc2)n1C,1,0.69,2,-15,3,.,.,.,.,.,.
CCC(=NNC(=O)c1c(C)nc2ccccn12)c1ccc(Cl)cc1,.,0.69,.,.,.,.,.,.,.,.,.
COc1cccc(-c2cnc(C(O)c3ccc(F)cc3)[nH]2)c1 (stereo not drawn),.,.,.,.,2,.,.,.,.,.,.
O=C(NC(NC(=S)Nc1ccc(Cl)c(Cl)c1)C(Cl)(Cl)Cl)c1ccco1 (stereo not drawn),14*,0.62,14*,-31,14*,20*,13*,14,8,10,11
Cc1noc(C)c1NC(=O)N(C)CC1Oc2c(NS(=O)(=O)c3cccs3)cccc2C(=O)N(C(C)CO)CC1C (stereo not drawn),.,0.71,.,.,.,.,.,.,.,.,.
CCC(=O)NC(c1ccc(Cl)cc1Cl)c1ccc2cccnc2c1O (stereo not drawn),20*,.,22*,1,22*,20*,19*,19,15*,17,27*
CCOC1OC(C(=O)N2CCOCC2)=CC(C)C1CCCO (stereo not drawn),.,0.62,.,.,.,.,.,.,.,.,.
O=C(CC1CC=CCCC(Cc2ccc(F)cc2)C(=O)OCCNC1=O)NCCO (stereo not drawn),.,0.73,.,.,.,.,.,.,.,.,.
O=c1cc2oc3cc(O)c(O)cc3c(-c3ccccc3[N+](=O)[O-])c-2cc1O,13*,0.78,12*,0,11*,10,12*,4,7,8,9
CCCCOCCCNC(=O)NC(C(=O)OC)C(C)C (stereo not drawn),.,0.65,.,.,.,.,.,.,.,.,.
SMILES,AddAB inh,E coli growth-1,E coli growth-2,Tat export inh,phage Ecoli inh,AddAB confirm,RecBCD counter,Bact viability,RecBCD conf,Ecoli viability,AddAB phage OD
CN[C@@H]1[C@H](O)[C@H](NC)[C@H]2O[C@@]3(O)C(=O)C[C@@H](C)O[C@H]3O[C@@H]2[C@H]1O,35*,0.51*,34*,119*,52*,78*,47*,57*,58*,35*,75*
O=C1c2ccccc2NC(c2ccc(-c3cccc([N+](=O)[O-])c3)o2)N1O (stereo not drawn),27*,0.63,25*,-3,22*,21*,20*,17,9,14,12
CCC(=O)NC(c1ccc(OC)cc1)c1cc(Cl)c2cccnc2c1O (stereo not drawn),26*,0.65,23*,0,21*,21*,23*,18,13*,17,21*
C#CCNC(=O)C1=CC(C)C(CCCO)C(OCC)O1 (stereo not drawn),.,0.7,.,.,.,.,.,.,.,.,.
CC(C)CC(NC(=O)OC(C)(C)C)c1cn(C(CCC(=O)OC(C)(C)C)C(=O)N2CCN(C(=O)OC(C)(C)C)CC2)nn1 (stereo not drawn),.,0.68,.,.,.,.,.,.,.,.,.
Nc1c(Cl)ncnc1N/N=C/c1ccc2ccccc2n1,27*,.,24*,-2,26*,23*,18*,21,11*,12,20
Cc1nnc(NC(=O)c2ccc(N3CCCC3=O)cc2)s1,.,0.68,.,-3,6,.,.,.,.,.,.
CCOC(=O)[C@@H]1[C@H]2COc3cc(OC)ccc3[C@H]2N2C(=O)N(c3ccc(C(F)(F)F)cc3)C(=O)[C@]12C,14*,.,9,-7,15*,2,8.4*,1,7,9,11
CCN(CC)CCNS(=O)(=O)c1ccc(C(=O)NN)cc1,0,0.69,0,-5,2,.,.,.,.,.,.
CCCCC(=O)NC(c1ccc(Cl)cc1)c1ccc2cccnc2c1O (stereo not drawn),31*,.,30*,-5,20*,29*,22*,23,12*,14,33*
